We go through 2 molecules from PubChem BioAssay (EPA / NIEHS).

As usually defined, the AC50 is the midpoint of the concentration-response curve, whichever way the signal moves.

The structures appear in SMILES notation. The source made the active and inactive calls. Rule for the calls: active = hit-call score of the fitted dose curve at least 0.9, where 1 is the maximum; inactive = score below 0.9.

Read-out in assay [1]: TIMP metallopeptidase inhibitor 2 (TIMP2), TIMP2 (gene 7077)
The experiment in a line: BSK_KF3CT_TIMP2: BioMAP Diversity Plus: KF3CT Assay for TIMP metallopeptidase inhibitor 2 (TIMP2) Biomarker Activity (AID 2283071). The conditions noted are these: primary human keratinocytes with fibroblasts; actives raise or lower the signal. A digest of the protocol:
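ELISA readout of TIMP-2 in keratinocyte plus foreskin fibroblast co-cultures (human skin primary cells), 24 h post-dose. Gain or loss of signal fitted relative to DMSO.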

Read-out in assay [2]: Transforming growth factor beta 1 (TGFb1), TGFB1 (gene 7040)
Description: BSK_KF3CT_TGFb1: BioMAP Diversity Plus: KF3CT Assay for Transforming growth factor beta 1 (TGFb1) Biomarker Activity (AID 2283072). To be noted: primary human keratinocytes with fibroblasts; actives raise or lower the signal. A digest of the protocol:
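Read-out: ELISA for TGF-b1 in keratinocyte/foreskin fibroblast human skin co-culture, 24 h after dosing; bidirectional curve fit vs DMSO baseline; gain or loss of signal scored.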

Read-out in assay [3]: C-C motif chemokine 2 (Homo sapiens) (UniProt P13500)
The experiment in a line: BSK_KF3CT_MCP1: BioMAP Diversity Plus: KF3CT Assay for Monocyte Chemoattractant Protein 1 (MCP1/CCL2) Biomarker Activity (AID 2283073). To be noted: primary human keratinocytes with fibroblasts; actives raise or lower the signal. A digest of the protocol:
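Human keratinocyte plus foreskin fibroblast primary co-culture exposed to chemical for 24 h. MCP-1 levels measured by ELISA. Bidirectional curve fitting relative to DMSO negative control as baseline.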

Read-out in assay [4]: Matrix Metallopeptidase 9 (MMP9), MMP9 (gene 4318)
The experiment in a line: BSK_KF3CT_MMP9: BioMAP Diversity Plus: KF3CT Assay for Matrix Metallopeptidase 9 (MMP9) Biomarker Activity (AID 2283074).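 For AC50: MMP9 protein level quantified by ELISA in the co-culture.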 The conditions noted are these: primary human keratinocytes with fibroblasts; actives raise or lower the signal. The procedure, abridged: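 ELISA read-out of MMP-9 at 24 h post-dosing in a co-culture of human skin keratinocytes and foreskin fibroblasts. Gain or loss of signal was fitted in both directions against DMSO.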

Read-out in assay [5]: urokinase plasminogen activator (uPA), PLAU (gene 5328)
Description: BSK_KF3CT_uPA: BioMAP Diversity Plus: KF3CT Assay for urokinase plasminogen activator (uPA) Biomarker Activity (AID 2283075). The conditions noted are these: primary human keratinocytes with fibroblasts; actives raise or lower the signal. A digest of the protocol:
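Skin co-culture (keratinocytes + foreskin fibroblasts), human primary; 24 h post-dose; uPA by ELISA; gain/loss fit vs DMSO baseline.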

Read-out in assay [6]: CD40, CD40 (gene 958)
Description: BSK_LPS_CD40: BioMAP Diversity Plus: LPS Assay for CD40 Biomarker Activity (AID 2283076). To be noted: primary human HUVEC with PBMC; actives raise or lower the signal. A digest of the protocol: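 Primary human umbilical vein endothelial cells co-cultured with peripheral blood mononuclear cells, LPS-stimulated, were dosed with chemical and read 24 h later. CD40 levels were measured by ELISA and fitted bidirectionally against DMSO as negative control and baseline.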

Read-out in assay [7]: E-selectin (Homo sapiens) (UniProt P16581)
Description: BSK_LPS_Eselectin: BioMAP Diversity Plus: LPS Assay for Eselectin Biomarker Activity (AID 2283077). The conditions noted are these: primary human HUVEC with PBMC; actives raise or lower the signal. A digest of the protocol:
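Human umbilical vein endothelial cells co-cultured with peripheral blood mononuclear cells under LPS stimulation; E-selectin measured by ELISA 24 h after chemical dosing. Activity fitted bidirectionally against DMSO as negative control and baseline.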

Read-out in assay [8]: Interleukin-8 (IL8), CXCL8 (gene 3576)
The experiment in a line: BSK_LPS_IL8: BioMAP Diversity Plus: LPS Assay for Interleukin-8 (IL8) Biomarker Activity (AID 2283078). To be noted: primary human HUVEC with PBMC; actives raise or lower the signal. The procedure, abridged: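 Human umbilical vein endothelial cells co-cultured with PBMC were stimulated with LPS; IL-8 levels were measured by ELISA 24 h after chemical dosing. Activity was fitted bidirectionally against DMSO as negative control and baseline.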

Assay [9] is described as follows: BSK_LPS_SRB: Viability Assessment in the BioMAP Diversity Plus: LPS Assay (AID 2283079).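 Note: total protein by sulforhodamine B absorbance as a cytotoxicity measure; measured one day after compound addition.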 The conditions noted are these: primary human HUVEC with PBMC. A digest of the protocol:
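Human umbilical vein endothelial cells co-cultured with PBMC (LPS system) were dosed for 24 h. Total protein was stained with 0.1% sulforhodamine B after 10% TCA fixation, read at 560 nm, and fitted bidirectionally against DMSO baseline.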

Read-out in assay [10]: Interleukin-1 alpha (IL1a), IL1A (gene 3552)
Description: BSK_LPS_IL1a: BioMAP Diversity Plus: LPS Assay for Interleukin-1 alpha (IL1a) Biomarker Activity (AID 2283080). The conditions noted are these: primary human HUVEC with PBMC; actives raise or lower the signal. A digest of the protocol: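 Human umbilical vein endothelial cells co-cultured with peripheral blood mononuclear cells were LPS-stimulated and exposed to test chemicals for 24 h. IL-1 alpha was quantified by ELISA, with bidirectional curve fitting against DMSO as the negative control and baseline.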

Read-out in assay [11]: Monocyte Chemoattractant Protein-1 (MCP1), CCL2 (gene 6347)
The experiment in a line: BSK_LPS_MCP1: BioMAP Diversity Plus: LPS Assay for Monocyte Chemoattractant Protein-1 (MCP1) Biomarker Activity (AID 2283081).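 For AC50: secreted MCP-1 protein quantified by ELISA in culture supernatant.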 To be noted: primary human HUVEC with PBMC; actives raise or lower the signal. The procedure, abridged:
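HUVEC plus PBMC co-culture (human primary cells, LPS system) exposed to test chemical for 24 h; MCP-1 measured by ELISA. Bidirectional curve fitting against DMSO baseline; parallel SRB total-protein staining flags overt cytotoxicity.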

The nature of assay [12]: BSK_LPS_PGE2: BioMAP Diversity Plus: LPS Assay for Prostaglandin E2 (PGE2) Biomarker Activity (AID 2283082).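 For AC50: secreted prostaglandin E2 measured by ELISA in LPS-stimulated co-culture.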 The conditions noted are these: primary human HUVEC with PBMC; actives raise or lower the signal. A digest of the protocol: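 ELISA read-out of PGE2 from human umbilical vein endothelial cells co-cultured with peripheral blood mononuclear cells under LPS, 24 h post-dose. Gain or loss of signal scored relative to DMSO baseline.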

Read-out in assay [13]: Macrophage colony-stimulating factor (MCSF), CSF1 (gene 1435)
Description: BSK_LPS_MCSF: BioMAP Diversity Plus: LPS Assay for Macrophage colony-stimulating factor (MCSF) Biomarker Activity (AID 2283083). To be noted: primary human HUVEC with PBMC; actives raise or lower the signal. A digest of the protocol: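 Human umbilical vein endothelial cells co-cultured with peripheral blood mononuclear cells were exposed to compound for 24 h. M-CSF levels were measured by ELISA, and bidirectional curve fitting used DMSO as the negative control and baseline.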

Read-out in assay [14]: Tissue Factor, F3 (gene 2152)
Description: BSK_LPS_TissueFactor: BioMAP Diversity Plus: LPS Assay for Tissue Factor Biomarker Activity (AID 2283084). To be noted: primary human HUVEC with PBMC; actives raise or lower the signal. The procedure, abridged:
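Human umbilical vein endothelial cells co-cultured with peripheral blood mononuclear cells were dosed and stimulated with LPS. Cell-surface CD142 was quantified by ELISA at 24 h. Activity was fitted bidirectionally against DMSO baseline.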

Read-out in assay [15]: Tumor necrosis factor (Homo sapiens) (UniProt P01375)
Description: BSK_LPS_TNFa: BioMAP Diversity Plus: LPS Assay for Tumour Necrosis Factor alpha (TNFa) Biomarker Activity (AID 2283085).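 For AC50: TNFa protein level quantified by ELISA in the co-culture.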 To be noted: primary human HUVEC with PBMC; actives raise or lower the signal. A digest of the protocol: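 HUVEC/PBMC co-culture, LPS-stimulated; 24 h post-dose; TNFa by ELISA; gain or loss of signal fitted bidirectionally vs DMSO baseline.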

Read-out in assay [16]: Vascular cell adhesion molecule 1 (VCAM1), VCAM1 (gene 7412)
The experiment in a line: BSK_LPS_VCAM1: BioMAP Diversity Plus: LPS Assay for Vascular cell adhesion molecule 1 (VCAM1) Biomarker Activity (AID 2283086). To be noted: primary human HUVEC with PBMC; actives raise or lower the signal. A digest of the protocol:
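ELISA read-out of VCAM-1 at 24 h post-dosing in an LPS-driven HUVEC/PBMC primary human co-culture; gain or loss of signal fitted bidirectionally against DMSO baseline. Cytotoxicity tracked in parallel cultures by SRB total-protein staining.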

Read-out in assay [17]: CD38, CD38 (gene 952)
Description: BSK_SAg_CD38: BioMAP Diversity Plus: SAg Assay for CD38 Biomarker Activity (AID 2283087). The conditions noted are these: primary human HUVEC with PBMC; actives raise or lower the signal. The procedure, abridged: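 Measures CD38 on a human endothelial/PBMC co-culture driven by SEB and TSST-1, 24 h after compound exposure, using ELISA with fluorescence detection; DMSO defines baseline for bidirectional curve fitting.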

Read-out in assay [18]: CD40, CD40 (gene 958)
The experiment in a line: BSK_SAg_CD40: BioMAP Diversity Plus: SAg Assay for CD40 Biomarker Activity (AID 2283088). The conditions noted are these: primary human HUVEC with PBMC; actives raise or lower the signal. A digest of the protocol: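 Human umbilical vein endothelial cells co-cultured with PBMC; CD40 levels measured by ELISA with fluorescence read-out 24 h after chemical dosing. Gain or loss of signal fitted bidirectionally against DMSO baseline.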

Read-out in assay [19]: CD69, CD69 (gene 969)
Description: BSK_SAg_CD69: BioMAP Diversity Plus: SAg Assay for CD69 Biomarker Activity (AID 2283089).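 Note: cell surface CD69 protein quantified by ELISA with fluorescence detection.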 The conditions noted are these: primary human HUVEC with PBMC; actives raise or lower the signal. The procedure, abridged: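 Values derive from bidirectional fitting relative to DMSO vehicle. Cells: umbilical vein endothelium plus peripheral blood mononuclear cells, treated 24 h before fluorescent ELISA for CD69.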

Read-out in assay [20]: Monocyte Chemoattractant Protein-1 (MCP1), CCL2 (gene 6347)
Description: BSK_SAg_MCP1: BioMAP Diversity Plus: SAg Assay for Monocyte Chemoattractant Protein-1 (MCP1) Biomarker Activity (AID 2283090). To be noted: primary human HUVEC with PBMC; actives raise or lower the signal. A digest of the protocol:
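Values derive from bidirectional fitting of ELISA-measured MCP1 against DMSO controls. Readings were taken 24 h after dosing human vascular endothelial cells co-cultured with peripheral blood mononuclear cells under superantigen stimulation.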

E-selectin (Homo sapiens), sequence (P16581 whole entry, looked up): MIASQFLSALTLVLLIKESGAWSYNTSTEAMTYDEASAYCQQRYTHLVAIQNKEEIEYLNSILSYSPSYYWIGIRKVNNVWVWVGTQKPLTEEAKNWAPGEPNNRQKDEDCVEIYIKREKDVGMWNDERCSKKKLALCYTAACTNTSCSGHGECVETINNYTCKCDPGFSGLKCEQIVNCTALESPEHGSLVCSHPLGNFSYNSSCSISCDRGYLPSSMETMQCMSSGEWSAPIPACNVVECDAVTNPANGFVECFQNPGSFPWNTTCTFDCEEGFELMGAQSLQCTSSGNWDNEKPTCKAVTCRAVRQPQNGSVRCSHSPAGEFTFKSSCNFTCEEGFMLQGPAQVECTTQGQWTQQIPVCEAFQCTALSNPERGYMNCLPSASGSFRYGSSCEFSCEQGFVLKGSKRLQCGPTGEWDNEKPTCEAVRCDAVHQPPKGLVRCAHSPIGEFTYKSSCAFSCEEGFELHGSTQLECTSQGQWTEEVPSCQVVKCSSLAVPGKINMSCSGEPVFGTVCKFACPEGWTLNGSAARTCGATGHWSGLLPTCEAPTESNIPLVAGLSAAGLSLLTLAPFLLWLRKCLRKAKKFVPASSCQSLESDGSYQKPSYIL
Tumor necrosis factor (Homo sapiens), sequence (P01375 whole entry, looked up): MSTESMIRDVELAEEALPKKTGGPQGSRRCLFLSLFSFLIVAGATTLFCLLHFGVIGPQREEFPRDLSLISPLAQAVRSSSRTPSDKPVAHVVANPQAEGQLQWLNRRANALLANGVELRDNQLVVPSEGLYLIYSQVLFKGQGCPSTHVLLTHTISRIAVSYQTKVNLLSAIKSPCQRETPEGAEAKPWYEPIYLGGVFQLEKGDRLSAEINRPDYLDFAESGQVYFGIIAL

As for `CC[C@H](C)[C@H]1O[C@]2(C=C[C@@H]1C)C[C@@H]1C[C@@H](C/C=C(\C)[C@@H](O[C@H]3C[C@H](OC)[C@@H](O[C@H]4C[C@H](OC)[C@@H](O)[C@H](C)O4)[C@H](C)O3)[C@@H](C)/C=C/C=C3\CO[C@@H]4[C@H](O)C(C)=C[C@@H](C(=O)O1)[C@]34O)O2` (tested in a mixture with another compound), the AC50 was 12.6 µM (active) in assay [1]; 31.7 µM (active) in [2]; 7.59 µM (active) in assay [3]; 5.77 µM (active) in assay [4]; 15.5 µM (active) in assay [5]; 6.65 µM (active) in assay [6]. For the same molecule, the AC50 in [7] is 9.62 µM (active); in assay [8], 5.94 µM (active); in assay [9], 6.41 µM (active); in [10], 6.51 µM (active); in assay [11] it was 8.83 µM (active); in assay [13], 9.77 µM (active). For the same molecule, the AC50 in assay [15] was 10.3 µM (active); in assay [16] it was 6.17 µM (active); in assay [17], 7.86 µM (active); in [18], 5.74 µM (active); in assay [19] it was 7.28 µM (active); in assay [20] it was 5.58 µM (active). Also, the outcome in [12] and in [14] was inactive.
Turning to `COP(=S)(OC)Oc1ccc([N+](=O)[O-])cc1`, the outcome in assay [2], in [3], in assay [4], in assay [5], in assay [7] and in [8] was inactive. The result in assay [10], in assay [11], in assay [14], in assay [15] and in assay [16] was inactive. Moreover, the AC50 in assay [6] was 20 µM (active); in assay [9] it was 10.5 µM (active); in assay [12] it was 14.6 µM (active); in assay [13], 15.4 µM (active); in [17] it was 20 µM (active); in assay [18], 13.8 µM (active). In addition, the AC50 was 15.5 µM (active) in assay [19] and 14.5 µM (active) in [20].
